Among all 69,000 compounds or so, about 8,600 (12%) showed an effect of 50% or more. Shown is part of a subset that was picked to be rich in strong results.
System: Plasmodium berghei
Assay: Screen against P. berghei liver stage (PbLuc), transformed with Luciferase, at 10uM
Type: functional, HepG2
Settings: tested at 10 uM

Row | Structure (SMILES) | INHIBITION
1 | Cc1nonc1OCCNC(=O)CCCc1ccc(Cl)cc1 | 57.8%
2 | CCN1CCOCC12CCN(C(=O)Cc1ccccc1)CC2 | 28.7%
3 | O=C(CCN1CCNCC1)N1CCC2(CC1)c1ccccc1CC2O (stereo unspecified) | 31.6%
4 | Cc1cccc(CN2C[C@@H]3OCCN(c4cnccn4)[C@@H]3C2)n1 | -18.5%
5 | O=C(CCc1cc(Cl)no1)N1CCC(c2cc3ncccc3cn2)CC1 | 23.2%
6 | Cc1ccc2nc(CSCC(=O)Nc3nnc(C(C)C)s3)cc(=O)n2c1 | 50.2%
7 | CC1(C)O[C@@](C)([C@H]2CC3(CCN(c4ncccn4)CC3)CO2)CC[C@@H]1O | 32.7%
8 | CCn1ccnc1CN1CCN(c2ncnc3ccsc23)CC1 | -50.7%
9 | O=C(c1cc2c(s1)CCOC2)N1CCCC1Cn1cccn1 (stereo unspecified) | 8.64%
10 | CCn1ccnc1CN1CCCC1c1noc(C2CC2)n1 (stereo unspecified) | 40.9%
11 | COc1cccc(CNCc2nnc3n2CC(C(F)(F)F)CC3)c1 (stereo unspecified) | 45.1%
12 | CN(C)S(=O)(=O)N1CC[C@]2(C[C@@H](OCc3ccccn3)CO2)C1 | 39.4%
13 | Cc1ccc(OCc2occc2C(=O)N2CCCCC(N)C2)cc1 (stereo unspecified) | 11.8%
14 | CC(=O)c1ccc(N2CCC3(CC2)CC(=O)N(C)C3)nc1 | 34.1%
15 | O=C(NCc1nnc2n1CCCC2)c1ccc(C2CCCO2)s1 (stereo unspecified) | 59.1%
16 | CS(=O)(=O)N1CC2(CCN(CC3CC3)C2)Cc2ccccc21 (stereo unspecified) | 21.7%
17 | CN1CCC(N(C)CCC(=O)N2CCC(OCc3ccccc3)CC2)C1 (stereo unspecified) | 23.8%
18 | COc1cc(C)ccc1OCc1nc(C(=O)N2CCCNC(=O)C2)co1 | 63.8%
19 | Cc1csc(CNC(=O)NCC2(c3ccc4c(c3)OCO4)CC2)n1 | 2.29%
20 | N#Cc1ccccc1OCCN1CCC(N2CCNC2=O)CC1 | 24%
21 | O=C(CN1CCCCC1Cn1cncn1)NCCOc1ccccc1 (stereo unspecified) | 0.411%
22 | O=C(O)C1(n2ccc(-c3ccco3)n2)CCN(Cc2cccs2)CC1 | 43.4%

Row | Structure (SMILES) | INHIBITION
23 | COCCNC(=O)[C@H]1C[C@@H]2CCN(c3ncccn3)C[C@@H]2O1 | 25.3%
24 | CC(C)N(CC(N)=O)Cc1cccc(Br)c1 | 16.6%
25 | Cc1cc(F)c2c(c1)CCCN2Cc1cc(=O)n(C)c(=O)n1C | -14.2%
26 | CC(=O)N1CCCN(C2CCCCc3ccccc32)CC1 (stereo unspecified) | 55.4%
27 | Cc1nc(C(C)C)ncc1C(=O)N1CCc2c(nc(N(C)C)[nH]c2=O)C1 | 50.1%
28 | CC(C)c1nc(CN2CCCN(c3nccs3)CC2)no1 | 25.4%
29 | COc1ccccc1C(=O)N(C)C1CCN(c2ccccn2)CC1 | 19.5%
30 | CN(C)C(=O)[C@@H]1C[C@@H]2[C@@H](CCN2Cc2nccs2)O1 | 44.5%
31 | CSCCC1c2nc[nH]c2CCN1Cc1cc(Cl)ccc1O (stereo unspecified) | 70.6%
32 | Cc1ccnc(OC[C@@]23CCO[C@@H]2CCN(C2CCC2)C3)n1 | -16.9%
33 | Cc1ccc(-c2cc(C3=NC(=CN4CCN(C)CC4)NO3)[nH]n2)s1 | 39.6%
34 | Cc1noc(C)c1CN1C[C@@H]2C[C@H](C(=O)NCC3CC3)N(C)[C@@H]2C1 | 26%
35 | O=C(c1nc(=O)[nH][nH]1)N1CCCC(c2cc(C(F)(F)F)[nH]n2)C1 (stereo unspecified) | 29.1%
36 | Cn1c(SCC(O)COCc2ccccc2Cl)nnc1C1CC1 (stereo unspecified) | 36.6%
37 | Cc1ccc2c(c1)Oc1ncccc1C(=O)N2 | 48.2%
38 | Cc1n[nH]c(NC(=O)c2ccc(COCC(F)(F)F)cc2)c1C | 52.5%
39 | Cc1cnn(CC2CCCCN2C(=O)c2cc(Cl)c[nH]2)c1 (stereo unspecified) | 40.3%
40 | CC(C)(O)CN1CCN(C(=O)c2cnn(-c3ccccc3F)c2)CC1 | 58.5%
41 | CC(C)c1cc(C(=O)N2CCc3ccccc3C2C(=O)O)nn1C (stereo unspecified) | -28%
42 | Cc1ccc(C)c(CSc2nnc(C(N)Cc3ccccc3)o2)c1 (stereo unspecified) | 43.8%
43 | CC1(NC(=O)Cc2csc(-c3ccccc3Cl)n2)CCS(=O)(=O)C1 (stereo unspecified) | 34.6%
44 | O=C(NCCNC(=O)C1CCCCC1)NCCn1cccc1 | 18.6%

Row | Structure (SMILES) | INHIBITION
45 | Cc1cnn(C2CCCN(C(=O)CCNS(C)(=O)=O)C2)c1 (stereo unspecified) | 19.2%
46 | Cc1nccn1[C@@H]1CC[C@@H](N(C)S(=O)(=O)c2cccc(F)c2)[C@H]1O | 16.96%
47 | N#Cc1ccc(Oc2cc(F)c(CN3CCCC3)c(F)c2)nc1 | 26%
48 | O=C(NCc1ccco1)[C@H]1CC[C@@H]2[C@@H](CCN2c2ncc(F)cn2)O1 | 38.1%
49 | C/N=C1\c2cc3cc(OC)ccc3n2CCN1Cc1ccccc1 | 83%
50 | Nc1cc(-c2c[nH]nc2C2CCCN2CCCc2ccccc2)ccn1 (stereo unspecified) | 17.8%
51 | CNC(=O)CNCc1c[nH]nc1-c1cc2ccccc2o1 | 1.51%
52 | COc1ccc2c(ccn2CC(=O)Nc2n[nH]c(C(C)C)n2)c1 | 35.7%
53 | CC(CNS(N)(=O)=O)Oc1cccc(Cl)c1 (stereo unspecified) | 14.9%
54 | CN(C)C(=O)N1CCC2(CC(=O)N(c3cccc(C#N)c3)C2)C1 (stereo unspecified) | 7.65%
55 | Cc1nc(S(=O)(=O)N2CCSC3(CCCCC3)C2)cn1C | -12.1%
56 | OC1CCN(c2cncc(CCC3CCCN3)n2)CC1 (stereo unspecified) | 9.575%
57 | CNS(=O)(=O)c1ccc(CN2CCCN(Cc3ccncc3)CC2)cc1 | 55.7%
58 | Cc1cc(C2CCCN2C(=O)CN(C)Cc2ccccc2)no1 (stereo unspecified) | 58.7%
59 | CN(CCc1ccccc1)Cc1c(C2CCNCC2)[nH]c2ncccc12 | 58.95%
60 | CCc1ccc(C2CCCN2C(=O)CNC(=O)CCC(C)C)o1 (stereo unspecified) | 64.8%
61 | Cc1cccc(CN2CC[C@@H]3O[C@@H](C(=O)N4CCN(C)CC4)C[C@@H]32)n1 | -5.25%
62 | CCNC(=O)[C@@H]1C[C@@H](NC(=O)c2cccn2C)CN1CCCSC | -7.7%
63 | CO[C@H]1CN(Cc2ccc(F)cc2)CC[C@@]12CCCO2 | 25.6%
64 | Cn1cc(NC(=O)NCc2ccsc2)ccc1=O | 16.1%
65 | CN(C)C(=O)CCS(=O)(=O)Cc1coc(-c2ccc(F)cc2)n1 | -23.4%
66 | CCN(CC)C(=O)c1ccn(COc2c(Cl)cccc2Cl)n1 | 20.9%
